Among all 5,500 compounds or so, about 2,000 (36%) were called active. Another 18% or so got no clear call; they are omitted. No stated cut-off is given here; in the data, active means normalized growth mostly below about 0.91 (no sharp cut-off); inconclusive means no clear call, values can overlap the other calls; inactive means mostly above about 0.92. The list shows a part of the results.
Experiment: chemical genetic growth profiling, strain panel (AID 1159580);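 further: tested at 20 µM; growth read once vehicle control cultures reached saturation at 30 °C; 1 = growth at the plate median or of vehicle wells; lower values mean less growth of the strain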
Details: growth OD

Measured: normalized growth

CCCCC1=NC2(CCCC2)C(=O)N1Cc1ccc(-c2ccccc2-c2nn[nH]n2)cc1
inactive: S. cerevisiae deletion strains, locus YKL009W, strain mrt4, active compounds read low 0.952 | S. cerevisiae deletion strains, locus YKL068W, active compounds read low 0.98 | S. cerevisiae deletion strains, locus YKL085W, strain MDH1 (second series), active compounds read low 0.986 | S. cerevisiae deletion strains, locus YKL085W, strain MDH1, active compounds read low 0.986 | S. cerevisiae deletion strains, locus YKL160W, strain elf1, active compounds read low 1.01 | S. cerevisiae deletion strains, locus YKL190W, strain CNB1, active compounds read low 0.986 | S. cerevisiae deletion strains, locus YKR001C, strain vps1, active compounds read low 0.996 | S. cerevisiae deletion strains, locus YKR026C, strain gcn3, active compounds read low 1.01 | S. cerevisiae deletion strains, locus YKR091W, strain srl3, active compounds read low 1.02 | S. cerevisiae deletion strains, locus YLL001W, strain dnm1, active compounds read low 1.01 | S. cerevisiae deletion strains, locus YLL026W, active compounds read low 1.02 | S. cerevisiae deletion strains, locus YLL041C, strain sdh2, active compounds read low 1.01 | S. cerevisiae deletion strains, locus YLR027C, strain aat2, active compounds read low 0.999 | S. cerevisiae deletion strains, locus YLR039C, strain RIC1, active compounds read low 0.969 | S. cerevisiae deletion strains, locus YLR058C, strain SHM2, active compounds read low 0.964 | S. cerevisiae deletion strains, locus YLR102C, strain apc9, active compounds read low 0.981 | S. cerevisiae deletion strains, locus YLR113W, strain HOG1, active compounds read low 1.02 | S. cerevisiae deletion strains, locus YLR221C, strain rsa3, active compounds read low 1.01 | S. cerevisiae deletion strains, locus YLR258W, strain gsy2, active compounds read low 1.02 | S. cerevisiae deletion strains, locus YLR262C, strain YPT6 (second series), active compounds read low 1.04 | S. cerevisiae deletion strains, locus YLR262C, strain YPT6, active compounds read low 0.947 | S. cerevisiae deletion strains, locus YLR268W, strain sec22, active compounds read low 1.09 | S. cerevisiae deletion strains, locus YLR320W, strain mms22, active compounds read low 1.02 | S. cerevisiae deletion strains, locus YLR330W, strain CHS5, active compounds read low 0.987 | S. cerevisiae deletion strains, locus YLR342W, strain FKS1 (second series), active compounds read low 0.96 | S. cerevisiae deletion strains, locus YLR342W, strain FKS1, active compounds read low 1.02 | S. cerevisiae deletion strains, locus YLR357W, strain rsc2, active compounds read low 1.01 | S. cerevisiae deletion strains, locus YLR370C, strain arc18, active compounds read low 1.01 | S. cerevisiae deletion strains, locus YLR371W, strain rom2, active compounds read low 0.972 | S. cerevisiae deletion strains, locus YLR384C, strain iki3, active compounds read low 1 | S. cerevisiae deletion strains, locus YLR418C, strain cdc73, active compounds read low 0.993 | S. cerevisiae deletion strains, locus YML016C, strain PPZ1, active compounds read low 0.984 | S. cerevisiae deletion strains, locus YML032C, strain rad52, active compounds read low 1.02 | S. cerevisiae deletion strains, locus YML120C, strain ndi1, active compounds read low 0.997 | S. cerevisiae deletion strains, locus YML124C, strain tub3, active compounds read low 0.977 | S. cerevisiae deletion strains, locus YMR058W, strain fet3, active compounds read low 1 | S. cerevisiae deletion strains, locus YMR078C, strain ctf18, active compounds read low 0.991 | S. cerevisiae deletion strains, locus YMR125W, strain sto1, active compounds read low 1.01 | S. cerevisiae deletion strains, locus YMR129W, active compounds read low 1.01 | S. cerevisiae deletion strains, locus YMR205C, strain PFK2, active compounds read low 1.03 | S. cerevisiae deletion strains, locus YMR223W, strain ubp8, active compounds read low 0.957 | S. cerevisiae deletion strains, locus YMR231W, strain pep5, active compounds read low 1.02 | S. cerevisiae deletion strains, locus YMR263W, strain SAP30, active compounds read low 0.998 | S. cerevisiae deletion strains, locus YMR307W, strain GAS1, active compounds read low 0.964 | S. cerevisiae deletion strains, locus YNL067W, strain RPL9B, active compounds read low 1.04 | S. cerevisiae deletion strains, locus YNL071W, strain lat1, active compounds read low 1 | S. cerevisiae deletion strains, locus YNL128W, strain TEP1, active compounds read low 0.968 | S. cerevisiae deletion strains, locus YNL153C, strain GIM3, active compounds read low 1.03 | S. cerevisiae deletion strains, locus YNL183C, strain NPR1, active compounds read low 0.966 | S. cerevisiae deletion strains, locus YNL209W, strain ssb2, active compounds read low 1.01 | S. cerevisiae deletion strains, locus YNL233W, strain BNI4, active compounds read low 1.04 | S. cerevisiae deletion strains, locus YNL248C, strain rpa49, active compounds read low 1.04 | S. cerevisiae deletion strains, locus YNL250W, strain rad50, active compounds read low 0.978 | S. cerevisiae deletion strains, locus YNL271C, strain bni1, active compounds read low 1 | S. cerevisiae deletion strains, locus YNL298W, strain CLA4, active compounds read low 0.971 | S. cerevisiae deletion strains, locus YNL307C, strain MCK1, active compounds read low 0.99 | S. cerevisiae deletion strains, locus YNL322C, strain KRE1 (second series), active compounds read low 1.03 | S. cerevisiae deletion strains, locus YNL322C, strain KRE1, active compounds read low 0.986 | S. cerevisiae deletion strains, locus YNR049C, strain mso1, active compounds read low 1 | S. cerevisiae deletion strains, locus YNR052C, strain pop2, active compounds read low 0.999 | S. cerevisiae deletion strains, locus YOL006C, strain TOP1, active compounds read low 1.1 | S. cerevisiae deletion strains, locus YOL012C, strain htz1 0.917 | S. cerevisiae deletion strains, locus YOL147C, strain pex11, active compounds read low 0.992 | S. cerevisiae deletion strains, locus YOR001W, strain rrp6, active compounds read low 1.01 | S. cerevisiae deletion strains, locus YOR061W, strain CKA2, active compounds read low 0.97 | S. cerevisiae deletion strains, locus YOR069W, strain VPS5, active compounds read low 0.991 | S. cerevisiae deletion strains, locus YOR070C, strain gyp1, active compounds read low 1.01 | S. cerevisiae deletion strains, locus YOR080W, strain dia2, active compounds read low 1 | S. cerevisiae deletion strains, locus YOR083W, strain WHI5, active compounds read low 1.03 | S. cerevisiae deletion strains, locus YOR106W, strain vam3, active compounds read low 1.02 | S. cerevisiae deletion strains, locus YOR136W, strain idh2, active compounds read low 0.967 | S. cerevisiae deletion strains, locus YOR144C, strain elg1, active compounds read low 0.987 | S. cerevisiae deletion strains, locus YOR184W, strain ser1, active compounds read low 0.979 | S. cerevisiae deletion strains, locus YOR231W, strain MKK1, active compounds read low 0.981 | S. cerevisiae deletion strains, locus YOR265W, strain rbl2, active compounds read low 1.01 | S. cerevisiae deletion strains, locus YOR270C, strain vph1, active compounds read low 1.08 | S. cerevisiae deletion strains, locus YOR290C, strain snf2, active compounds read low 1.01 | S. cerevisiae deletion strains, locus YOR316C, strain cot1, active compounds read low 0.984 | S. cerevisiae deletion strains, locus YPL051W, strain arl3, active compounds read low 0.984 | S. cerevisiae deletion strains, locus YPL055C, strain LGE1, active compounds read low 0.959 | S. cerevisiae deletion strains, locus YPL078C, strain atp4, active compounds read low 1.01 | S. cerevisiae deletion strains, locus YPL106C, strain sse1, active compounds read low 1.01 | S. cerevisiae deletion strains, locus YPL240C, strain hsp82, active compounds read low 1 | S. cerevisiae deletion strains, locus YPL241C, strain CIN2, active compounds read low 0.99 | S. cerevisiae deletion strains, locus YPL256C, strain CLN2, active compounds read low 0.985 | S. cerevisiae deletion strains, locus YPR119W, strain clb2, active compounds read low 0.986 | S. cerevisiae deletion strains, locus YPR141C, strain kar3, active compounds read low 0.971 | S. cerevisiae deletion strains, locus YPR163C, strain tif3, active compounds read low 0.995 | S. cerevisiae deletion strains, locus YPR167C, strain met16, active compounds read low 0.991 | S. cerevisiae deletion strains, strain wtn01, active compounds read low 1.02 | S. cerevisiae strains, strain wild type, active compounds read low 0.978

From PubChem BioAssay AID1159580 (chemical genetic matrix, 2015)
